Our source for the inhibition values is PubChem BioAssay AID651610 (Broad Institute, 2012).

“And” between values parts separate entries of the source, which are not always exact repeats. Equal entries are not always repeated. Out of some 360,000 compounds screened, about 3,900 (1.1%) were called active. For the sample, actives were picked, then their nearest neighbours and some compounds at random. A number with no mark means an inactive call.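 How the source made its calls: active means mean replicate inhibition score of at least 50 and every replicate individually at or above 50; inconclusive means only one of the two criteria met; inactive means mean below 50 and not all replicates reaching 50.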

A short description of this experiment: blockers of JRFL envelope-mediated fusion – HeLa-JRFL effector, CEM21 target cells, luciferase, primary screen (AID 651610).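 Further: 0% = plate neutral controls and 100% = maraviroc near 300 nM.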 The conditions noted are these: HeLa-JRFL Env/CEM21 cell fusion, active compounds read high.

`O=C(O)c1cc([N+](=O)[O-])c(Nc2cccc3ccccc23)c([N+](=O)[O-])c1`: the inhibition (as a rule, the change of the read-out against control, counted positive when it falls) (at 16.7 µM unless noted) is 1.53% [at 12.3 µM].

For `O=C(O)C(=Cc1ccc([N+](=O)[O-])cc1)CCc1ccccc1`, the inhibition (at 16.7 µM unless noted) is -1.24% [at 12.3 µM].

For `CC(Nc1ccc([N+](=O)[O-])cc1[N+](=O)[O-])c1ccccc1` (stereo not given), the inhibition (at 16.7 µM unless noted) was -0.676% [at 12.3 µM].

With `CN1CCN(C(=O)C[C@@H]2C[C@@H]3c4cc(NC(=O)c5ccc6c(c5)OCO6)ccc4O[C@@H]3[C@H](CO)O2)CC1`, the inhibition (at 16.7 µM unless noted) was 2.49%.

In the case of `C=CCOCCN(C)C1=NS(=O)(=O)c2ccccc21`, under “at 16.7 µM unless noted”, the inhibition is 1.56% [at 12.3 µM].

On to `Cc1nn(Cc2ccc(F)cc2)c(C)c1NC(=O)c1noc2c1CCc1ccccc1-2`, for which, where the note is “at 16.7 µM unless noted”, the inhibition is 57.4% [at 12.3 µM] (active).

For the compound `C[C@H](CO)N1C[C@H](C)[C@@H](CN(C)C(=O)C2CC2)Oc2cc(C#CC3CC3)ccc2S1(=O)=O`, the inhibition (at 16.7 µM unless noted) is 18.8%.

Consider `COc1cccc(-c2nc(CS(=O)(=O)CC(=O)NCCc3ccc(OC)c(OC)c3)c(C)o2)c1`, for which the inhibition (at 16.7 µM unless noted) is 28.2% [at 12.3 µM].

For the compound `CNC(=O)C[C@@H]1CC[C@H]2[C@H](COc3ccc(NC(=O)C4CC4)cc3C(=O)N2C)O1`, under “at 16.7 µM unless noted”, the inhibition was 12%.

Consider `Cn1c(Cc2cccc3ccccc23)nnc1SCC(=O)N1CCN(c2cccc(Cl)c2)CC1`, for which the inhibition (at 16.7 µM unless noted) was 94.5% [at 12.3 µM] (active).

`Cc1noc(C)c1NC(=O)Nc1cccc2c1O[C@@H](CN(C)CC1CCCCC1)[C@H](C)CN([C@@H](C)CO)C2=O`: where the note is “at 16.7 µM unless noted”, the inhibition is -120%.

Regarding `C[C@H]1CN([C@@H](C)CO)C(=O)c2cccc(NS(=O)(=O)c3ccc(Cl)cc3)c2O[C@H]1CN(C)S(=O)(=O)c1ccc(Cl)cc1`, for the setting “at 16.7 µM unless noted”, the inhibition was -26.5%.

As for `CCCNC(=O)N(C)C[C@H]1Oc2ncc(-c3ccc(F)cc3)cc2C(=O)N([C@H](C)CO)C[C@H]1C`, the inhibition (at 16.7 µM unless noted) was -0.986%.

With `CC(=O)Nc1ccc(C=Cc2ccc([N+](=O)[O-])cc2)cc1`, the inhibition (at 16.7 µM unless noted) is -56.5% [at 12.3 µM].

For the compound `COc1ccc(/C=C2\SC(=S)N(CCC(=O)N3CCOCC3)C2=O)cc1OC`, the inhibition (at 16.7 µM unless noted) was 6.28% [at 12.3 µM].

In the case of `COCCNC(=O)CSc1nc2sccc2c(=O)n1-c1ccccc1`, the inhibition (at 16.7 µM unless noted) is -8.5% [at 12.3 µM].

In the case of `N#Cc1ccccc1-n1c(N)c(C(=O)N2CCCC2)sc1=S`, for the setting “at 16.7 µM unless noted”, the inhibition was 59.1% [at 12.3 µM] (active).

With `C[C@@H]1CCCCO[C@H](CN(C)Cc2ccc(Cl)c(Cl)c2)[C@H](C)CN([C@@H](C)CO)C(=O)c2cc(NC(=O)CCC(F)(F)F)ccc2O1`, the inhibition (at 16.7 µM unless noted) is -44.8%.

Take `COc1ccccc1CNC(=O)C[C@H]1C[C@@H]2c3cc(NC(=O)c4ccc5c(c4)OCO5)ccc3O[C@@H]2[C@H](CO)O1`: under “at 16.7 µM unless noted”, the inhibition was 4.06%.

As for `Cc1cc(S(=O)(=O)Nc2ccc(C(=O)NCC(c3ccco3)N3CCCC3)cc2)ccc1F` (stereo not given), where the note is “at 16.7 µM unless noted”, the inhibition is 57.1% [at 12.3 µM] (active).

For the compound `CCN1C(=O)[C@@H]2[C@@H](c3ccc(-c4ccc(OC)cc4)c(OC)c3)N3CCC[C@@]3(C(=O)OC)[C@@H]2C1=O`, for the setting “at 16.7 µM unless noted”, the inhibition was -5% [at 12.3 µM].

With `COc1cccc(-c2cnc3c(c2)C(=O)N([C@H](C)CO)C[C@H](C)[C@H](CN(C)C(=O)NC(C)C)O3)c1`, the inhibition (at 16.7 µM unless noted) is 7.31%.

With `C#Cc1cc(N2CCN(C(=O)c3ccoc3)CC2)n2nc(-c3cccc(Cl)c3)cc2n1`, where the note is “at 16.7 µM unless noted”, the inhibition was 2.89% [at 12.3 µM].

Regarding `O=C1/C(=C\c2ccc([N+](=O)[O-])cc2)CS(=O)(=O)C/C1=C/c1ccc([N+](=O)[O-])cc1`, the inhibition (at 16.7 µM unless noted) is 85.4% [at 12.3 µM] (active).

In the case of `CC(C)CC#Cc1cnc2c(c1)C(=O)N([C@@H](C)CO)C[C@H](C)[C@@H](CN(C)C(=O)c1cccc(F)c1)O2`, the inhibition (at 16.7 µM unless noted) was -7.05%.

In the case of `COc1cccc(/C=C2\SC(=S)N(CCCC(=O)N3CCOCC3)C2=O)c1`, the inhibition (at 16.7 µM unless noted) is 2.26% [at 12.3 µM].

`COC(=O)C1(C(=O)OC)C[C@H](c2ccccc2)N(Cc2ccccc2OC)[C@@H]1c1ccccc1`: where the note is “at 16.7 µM unless noted”, the inhibition is 84.1% [at 12.3 µM] (active).

Turning to `CN(C(=O)c1cccc([N+](=O)[O-])c1)c1ccccc1C(=O)NCc1ccccc1`, the inhibition (at 16.7 µM unless noted) was 29.4% [at 12.3 µM].

Take `Cc1ccc(S(=O)(=O)Nc2ccc3c(c2)C(=O)N([C@H](C)CO)C[C@H](C)[C@H](CN(C)S(=O)(=O)c2ccc(F)cc2)OCCCC[C@@H](C)O3)cc1`: where the note is “at 16.7 µM unless noted”, the inhibition is -11.1%.

Consider `Cc1ccc(S(=O)(=O)N(C)C[C@H]2Oc3ccc(NC(=O)CCC(F)(F)F)cc3C(=O)N([C@@H](C)CO)C[C@H]2C)cc1`, for which, under “at 16.7 µM unless noted”, the inhibition is 9.23%.

Regarding `O=C(Nc1ccc(F)cc1)N[C@H]1C=C[C@@H](CC(=O)N2CCOCC2)O[C@H]1CO`, the inhibition (at 16.7 µM unless noted) was -5.7%.

Consider `Cc1noc(C)c1S(=O)(=O)N(C)C[C@H]1OCCCC[C@H](C)Oc2ccc(NC(=O)c3ccccc3)cc2C(=O)N([C@@H](C)CO)C[C@H]1C`, for which the inhibition (at 16.7 µM unless noted) is -37.3%.

Turning to `C[C@@H]1CN([C@H](C)CO)S(=O)(=O)c2ccc(-c3ccncc3)cc2O[C@@H]1CN(C)C(=O)Nc1ccc(C(F)(F)F)cc1`, the inhibition (at 16.7 µM unless noted) was 27.4%.

Regarding `C[C@H](CO)N1C[C@H](C)[C@H](CN(C)S(=O)(=O)c2ccccc2)Oc2cc(Br)ccc2S1(=O)=O`, the inhibition (at 16.7 µM unless noted) was 78% (active).

As for `C[C@@H]1CN([C@@H](C)CO)S(=O)(=O)c2ccc(-c3cccc(F)c3)cc2O[C@@H]1CN(C)S(=O)(=O)c1ccccc1`, for the setting “at 16.7 µM unless noted”, the inhibition is 92.8% (active).

In the case of `Cc1ccc(-c2ccc3c(c2)O[C@H](CN(C)C(=O)Nc2ccc(C(F)(F)F)cc2)[C@@H](C)CN([C@H](C)CO)S3(=O)=O)cc1`, the inhibition (at 16.7 µM unless noted) is 57.4% (active).

On to `C[C@@H]1CN([C@H](C)CO)S(=O)(=O)c2ccc(-c3cccc(F)c3)cc2O[C@H]1CN(C)S(=O)(=O)c1ccc(F)cc1`, for which the inhibition (at 16.7 µM unless noted) is 30%.

`C[C@@H]1CN([C@@H](C)CO)S(=O)(=O)c2ccc(Br)cc2O[C@H]1CN(C)S(=O)(=O)c1ccccc1`: the inhibition (at 16.7 µM unless noted) was 18.6%.

Turning to `Cc1ccc(-c2ccc3c(c2)O[C@H](CN(C)C(=O)Nc2ccccc2)[C@@H](C)CN([C@@H](C)CO)S3(=O)=O)cc1`, the inhibition (at 16.7 µM unless noted) was -12.9%.

Turning to `C[C@@H]1CN([C@@H](C)CO)S(=O)(=O)c2ccc(C#Cc3ccncc3)cc2O[C@@H]1CN(C)S(=O)(=O)c1ccccc1`, the inhibition (at 16.7 µM unless noted) is 19.4%.

`C[C@H]1CN([C@@H](C)CO)S(=O)(=O)c2ccc(-c3cccc(F)c3)cc2O[C@@H]1CN(C)C`: the inhibition runs as follows: (at 12.3 µM) 0.788%; (at 16.7 µM) -8.73% and -21.2%.

For `CC(=O)N(C)C[C@H]1Oc2cc(C#Cc3ccccc3F)ccc2S(=O)(=O)N([C@@H](C)CO)C[C@H]1C`, the inhibition (at 16.7 µM unless noted) was 17.7%.

As to `COc1cccc(NC(=O)N(C)C[C@H]2OCc3ccccc3-c3ccccc3C(=O)N([C@H](C)CO)C[C@@H]2C)c1`, the inhibition (at 16.7 µM unless noted) was 17.7%.

On to `C[C@@H]1CN([C@H](C)CO)C(=O)Cc2cc(NC(=O)NC3CCCCC3)ccc2O[C@H]1CN(C)Cc1ccc(Cl)c(Cl)c1`, for which the inhibition (at 16.7 µM unless noted) is -10.2%.

As for `CC(C)CC#Cc1ccc2c(c1)O[C@@H](CN(C)C(=O)Nc1ccccc1F)[C@@H](C)CN([C@@H](C)CO)S2(=O)=O`, under “at 16.7 µM unless noted”, the inhibition is 9.38%.

Turning to `CCOC(=O)N1CCN(C(c2ccnc3ccccc23)c2nnnn2-c2c(C)cccc2C)CC1` (stereo not given), the inhibition (at 16.7 µM unless noted) was 14.5% [at 12.3 µM].

Turning to `O=C(CC1C(=O)NCCN1Cc1ccc(-c2ccccc2)cc1)NCc1ccncc1` (stereo not given), for the setting “at 16.7 µM unless noted”, the inhibition was -0.899% [at 12.3 µM].

`C[C@H](CO)N1C[C@H](C)[C@H](CN(C)C(=O)c2ccccc2)OCCCC[C@H](C)Oc2ccc(NS(C)(=O)=O)cc2C1=O`: for the setting “at 16.7 µM unless noted”, the inhibition was -12.1%.

Consider `Cc1c(C(=O)Nc2cccc(S(=O)(=O)N3CCOCC3)c2)oc2ccccc12`, for which, where the note is “at 16.7 µM unless noted”, the inhibition was 60.5% [at 12.3 µM] (active).

With `CCCN1C(=O)c2[nH]nc(-c3ccccc3)c2C1c1ccccc1` (stereo not given), the inhibition (at 16.7 µM unless noted) is -22.9% [at 12.3 µM].

For the compound `C[C@@H]1CN([C@H](C)CO)C(=O)c2cccc(NC(=O)Nc3ccccc3)c2O[C@H]1CN(C)Cc1ccccc1`, for the setting “at 16.7 µM unless noted”, the inhibition is 9.88%.

As for `CCC(=O)N(C)C(c1ccccc1Cl)c1nnnn1-c1c(C)cccc1C` (stereo not given), the inhibition (at 16.7 µM unless noted) is 68.5% [at 12.3 µM] (active).

On to `CS(=O)(=O)Nc1ccc2c(c1)[C@H]1C[C@H](CC(=O)NCc3ccc(Cl)cc3)O[C@@H](CO)[C@H]1O2`, for which the inhibition (at 16.7 µM unless noted) was -3.71%.

Consider `CN1C(=O)c2cc(NS(=O)(=O)CC(F)(F)F)ccc2OC[C@H]2O[C@@H](CC(=O)NCc3ccc(Cl)c(Cl)c3)CC[C@@H]21`, for which, under “at 16.7 µM unless noted”, the inhibition is -8.14%.

Take `O=C(NC(Nc1nc2ccc([N+](=O)[O-])cc2s1)(C(F)(F)F)C(F)(F)F)c1ccccc1`: the inhibition (at 16.7 µM unless noted) was 81.1% [at 12.3 µM] (active).

Regarding `COc1ccc(S(=O)(=O)Nc2ccc3c(c2)C(=O)N([C@H](C)CO)C[C@@H](C)[C@@H](CN(C)CC2CCCCC2)OCCCC[C@@H](C)O3)cc1`, the inhibition (at 16.7 µM unless noted) is -26.3%.

On to `Cc1cc2nnc(SCC(=O)N3CCN(c4ccccc4)CC3)n2c(N)n1`, for which the inhibition (at 16.7 µM unless noted) was -38.7% [at 12.3 µM].

For the compound `CCOC(=O)c1c(C)[nH]c(C)c1S(=O)(=O)NCCCc1ccco1`, for the setting “at 16.7 µM unless noted”, the inhibition is -4.62% [at 12.3 µM].

On to `COc1ccc(CCN2C(=O)C(C)=C(C)C2=O)cc1OC`, for which the inhibition (at 16.7 µM unless noted) is -2.55% [at 12.3 µM].

Regarding `CCc1c(C)nc(SCC(=O)NC2CCCC2)[nH]c1=O`, the inhibition (at 16.7 µM unless noted) is -1.14% [at 12.3 µM].

Consider `S=C(NCc1ccc(Cl)cc1)NC12CC3CC(CC(C3)C1)C2`, for which, under “at 16.7 µM unless noted”, the inhibition was 103% [at 12.3 µM] (active).

Regarding `O=C(c1ccccc1)N1CCN(C(=O)c2cc3nc(-c4ccccc4)cc(C(F)(F)F)n3n2)CC1`, where the note is “at 16.7 µM unless noted”, the inhibition was 13.3% [at 12.3 µM].

On to `Cc1sc2nc(SCCO)n(-c3ccccc3)c(=O)c2c1C`, for which the inhibition (at 16.7 µM unless noted) is 14.7% [at 12.3 µM].

Consider `Cc1noc(C)c1S(=O)(=O)N(C)C[C@@H]1OCc2ccccc2-c2ccccc2C(=O)N([C@@H](C)CO)C[C@H]1C`, for which, where the note is “at 16.7 µM unless noted”, the inhibition is 28.5%.
